Experimental findings from ChEMBL document CHEMBL3988442, “University of Dundee, Small-Polar-MMV Screening Library” (2021) are described below.

Holding throughout (set-up): scale not given: direction of the effect not stated beside the values
Assay [1] addresses Protein translocase subunit SecA (Escherichia coli (strain K12)) (UniProt P10408). In words: Assay to Identify E. coli SecA ATPase Inhibitors. The format is functional. The settings on record: 30 µM.
The target of assay [2] is T1, Ubiquitin-activating enzyme e1, putative (Leishmania donovani (strain BPK282A1)) (UniProt E9BSI1).
T1 sequence (whole entry): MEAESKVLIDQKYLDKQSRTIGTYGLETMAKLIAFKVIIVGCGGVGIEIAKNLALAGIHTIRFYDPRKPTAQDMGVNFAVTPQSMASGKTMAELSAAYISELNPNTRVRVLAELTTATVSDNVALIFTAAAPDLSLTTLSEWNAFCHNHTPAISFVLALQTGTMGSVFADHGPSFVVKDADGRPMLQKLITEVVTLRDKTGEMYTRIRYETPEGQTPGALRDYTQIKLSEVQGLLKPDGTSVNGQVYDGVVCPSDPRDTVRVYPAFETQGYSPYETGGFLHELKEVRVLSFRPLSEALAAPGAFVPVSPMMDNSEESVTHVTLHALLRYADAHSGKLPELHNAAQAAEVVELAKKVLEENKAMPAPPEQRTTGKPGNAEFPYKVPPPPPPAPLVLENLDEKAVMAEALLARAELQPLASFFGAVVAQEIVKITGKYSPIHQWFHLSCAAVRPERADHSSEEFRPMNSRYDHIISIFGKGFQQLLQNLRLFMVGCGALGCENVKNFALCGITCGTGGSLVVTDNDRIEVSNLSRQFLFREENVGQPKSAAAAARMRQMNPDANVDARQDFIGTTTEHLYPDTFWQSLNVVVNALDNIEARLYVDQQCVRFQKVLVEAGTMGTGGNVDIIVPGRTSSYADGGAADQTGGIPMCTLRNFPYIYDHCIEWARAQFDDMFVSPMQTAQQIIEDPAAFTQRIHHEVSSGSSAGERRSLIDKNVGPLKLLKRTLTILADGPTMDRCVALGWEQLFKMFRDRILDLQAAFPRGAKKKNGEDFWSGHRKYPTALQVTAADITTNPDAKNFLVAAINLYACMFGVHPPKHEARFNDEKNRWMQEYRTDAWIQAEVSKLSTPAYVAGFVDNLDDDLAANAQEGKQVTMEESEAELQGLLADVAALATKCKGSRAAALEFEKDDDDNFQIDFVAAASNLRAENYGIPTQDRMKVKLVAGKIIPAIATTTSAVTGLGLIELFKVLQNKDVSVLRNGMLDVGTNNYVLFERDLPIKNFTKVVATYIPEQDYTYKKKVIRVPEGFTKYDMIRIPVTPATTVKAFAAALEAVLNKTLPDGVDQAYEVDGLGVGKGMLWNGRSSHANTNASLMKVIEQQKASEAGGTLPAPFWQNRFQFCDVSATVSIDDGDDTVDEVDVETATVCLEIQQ
Put plainly: Leishmania donovani Ubiquitin Activating Enzyme (LdE1). The format is functional. The conditions noted are these: 30 µM.

In assay [3] the target is AMP-activated protein kinase, AMPK (Homo sapiens) (UniProt P54646+O43741+P54619+Q9UGJ0+Q9Y478+Q13131+Q9UGI9). Put plainly: AMP-dependent Kinase enzyme assay. An in vitro enzyme assay that detects ADP turnover that is directly proportional to AMPK activity. This uses naive AMPK that is activated during the assay with MK-8722. The settings on record: 30 µM. The format is functional.

Assay [4] has as its target Sialic acid-binding Ig-like lectin 9 (Homo sapiens) (UniProt Q9Y336). In words: Hs-Siglec9 ALPHAscreen SOP 20170721. The conditions noted are these: 10 µM. (In general: Alpha assays give light when donor and acceptor beads are brought close together.)
A further assay has as its system Trypanosoma cruzi. In words: Trypanosoma cruzi phosphomannomutase and mannose-1-phosphate guanylyltransferase assay. The format is functional. The settings on record: 10 µM.
Assay [5] concerns the target T2, Arginase-2, mitochondrial (Homo sapiens) (UniProt P78540).
T2 sequence (whole entry): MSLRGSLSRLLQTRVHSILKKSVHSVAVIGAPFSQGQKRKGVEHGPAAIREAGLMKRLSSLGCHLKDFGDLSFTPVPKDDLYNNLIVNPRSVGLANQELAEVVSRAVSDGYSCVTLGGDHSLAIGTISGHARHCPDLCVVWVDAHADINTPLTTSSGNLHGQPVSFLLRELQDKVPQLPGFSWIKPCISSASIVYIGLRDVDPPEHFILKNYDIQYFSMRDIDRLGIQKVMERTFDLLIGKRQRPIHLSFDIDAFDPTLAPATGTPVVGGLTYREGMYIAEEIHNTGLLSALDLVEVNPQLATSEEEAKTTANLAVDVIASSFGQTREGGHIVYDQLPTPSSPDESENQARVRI
Put plainly: in vitro enzyme assay to detect the production of urea directly proportional to the activity of Arginase II. Further: in the data most compounds retested in dose-response had high values. The format is functional. The settings on record: 33.3 µM.

In assay [6] the target is T3, Proteasome subunit beta (Trypanosoma cruzi) (UniProt O96673).
T3 sequence (whole entry): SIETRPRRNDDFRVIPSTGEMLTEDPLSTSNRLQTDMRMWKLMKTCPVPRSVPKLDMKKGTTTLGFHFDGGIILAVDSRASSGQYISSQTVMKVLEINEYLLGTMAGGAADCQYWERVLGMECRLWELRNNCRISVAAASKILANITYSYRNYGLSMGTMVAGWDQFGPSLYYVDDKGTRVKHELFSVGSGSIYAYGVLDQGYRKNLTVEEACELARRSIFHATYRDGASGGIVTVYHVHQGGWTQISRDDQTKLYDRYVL
In words: Trypanosoma cruzi proteasome chymotrypsin-like activity (TcProtChymo) assay. Further: in the data most compounds retested in dose-response had high values. The format is functional. The settings on record: 9.37 µM.

The species entered for another assay is Homo sapiens. Put plainly: To identify inhibition of the IFN signalling (Jak-Stat) pathway via expression of an eGFP reporter gene under the control of an IFN-stimulated response element (ISRE) containing MxA promoter. The format is functional. The conditions noted are these: 30 µM.
The target of assay [7] is T4, Tyrosyl-tRNA synthetase, putative (Trypanosoma cruzi (strain CL Brener)) (UniProt Q4DSP6).
T4 sequence (whole entry): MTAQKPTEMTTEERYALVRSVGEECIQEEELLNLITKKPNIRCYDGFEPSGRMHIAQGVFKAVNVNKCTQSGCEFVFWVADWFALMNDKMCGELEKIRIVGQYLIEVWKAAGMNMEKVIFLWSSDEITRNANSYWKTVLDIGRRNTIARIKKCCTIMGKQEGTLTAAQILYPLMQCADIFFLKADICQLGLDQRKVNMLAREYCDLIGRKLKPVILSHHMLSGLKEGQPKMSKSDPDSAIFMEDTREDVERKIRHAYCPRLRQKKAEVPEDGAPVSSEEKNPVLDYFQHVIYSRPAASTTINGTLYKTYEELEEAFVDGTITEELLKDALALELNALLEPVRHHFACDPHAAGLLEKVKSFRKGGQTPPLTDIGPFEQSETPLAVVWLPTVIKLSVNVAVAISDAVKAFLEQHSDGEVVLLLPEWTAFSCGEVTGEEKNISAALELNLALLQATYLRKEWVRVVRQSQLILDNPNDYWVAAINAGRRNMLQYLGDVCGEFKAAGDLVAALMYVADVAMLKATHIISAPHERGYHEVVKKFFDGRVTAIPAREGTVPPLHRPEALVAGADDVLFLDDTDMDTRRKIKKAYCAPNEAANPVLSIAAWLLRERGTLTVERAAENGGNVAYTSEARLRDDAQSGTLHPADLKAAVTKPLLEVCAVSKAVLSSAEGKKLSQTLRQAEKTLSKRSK
In words: Trypanosoma cruzi tyrosyl tRNA synthetase (TcYRS) _High Tyrosine SOP. Further: in the data most compounds retested in dose-response had high values. The format is functional. The conditions noted are these: 30 µM.

Assay [8] concerns the target T4, Tyrosyl-tRNA synthetase, putative (Trypanosoma cruzi (strain CL Brener)). In words: Trypanosoma cruzi tyrosyl tRNA synthetase (TcYRS) SOP. The format is functional. The conditions noted are these: 30 µM.
Assay [9] has as its target Chromo domain-containing protein 1 (Saccharomyces cerevisiae (strain ATCC 204508 / S288c) (Baker's yeast)) (UniProt P32657). Put plainly: ScCHD-1 Enzyme Inhibition Assay. Further: in the data most compounds retested in dose-response had high values. The format is functional. The conditions noted are these: 30 µM.

Each structure is given as a SMILES string. For some assays here: Entries with a potency or affinity are not part of this list.

Sequence of Protein translocase subunit SecA (Escherichia coli (strain K12)) (P10408 whole entry): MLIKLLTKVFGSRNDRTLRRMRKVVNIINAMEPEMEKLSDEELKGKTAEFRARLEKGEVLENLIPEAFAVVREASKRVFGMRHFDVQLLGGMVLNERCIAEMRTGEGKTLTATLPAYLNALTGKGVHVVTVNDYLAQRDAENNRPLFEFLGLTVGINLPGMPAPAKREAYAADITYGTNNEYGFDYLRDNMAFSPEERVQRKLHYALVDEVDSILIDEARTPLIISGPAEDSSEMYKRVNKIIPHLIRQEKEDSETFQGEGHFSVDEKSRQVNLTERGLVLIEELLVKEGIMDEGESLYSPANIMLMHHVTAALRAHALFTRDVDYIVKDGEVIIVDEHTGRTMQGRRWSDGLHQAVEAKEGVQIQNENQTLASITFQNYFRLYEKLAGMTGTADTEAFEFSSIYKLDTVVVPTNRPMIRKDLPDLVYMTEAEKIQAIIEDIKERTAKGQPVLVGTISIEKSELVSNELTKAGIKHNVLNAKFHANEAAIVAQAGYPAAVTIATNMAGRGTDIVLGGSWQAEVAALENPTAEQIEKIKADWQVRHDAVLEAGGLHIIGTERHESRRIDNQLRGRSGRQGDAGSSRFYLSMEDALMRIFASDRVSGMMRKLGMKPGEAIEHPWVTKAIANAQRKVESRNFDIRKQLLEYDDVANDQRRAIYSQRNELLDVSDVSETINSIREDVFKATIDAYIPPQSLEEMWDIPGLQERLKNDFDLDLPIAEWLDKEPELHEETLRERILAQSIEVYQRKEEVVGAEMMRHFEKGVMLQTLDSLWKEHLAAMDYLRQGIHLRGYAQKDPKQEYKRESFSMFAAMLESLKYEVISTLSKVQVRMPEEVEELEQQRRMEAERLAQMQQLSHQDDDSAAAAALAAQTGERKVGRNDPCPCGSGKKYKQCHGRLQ
Sequence of Sialic acid-binding Ig-like lectin 9 (Homo sapiens) (Q9Y336 whole entry): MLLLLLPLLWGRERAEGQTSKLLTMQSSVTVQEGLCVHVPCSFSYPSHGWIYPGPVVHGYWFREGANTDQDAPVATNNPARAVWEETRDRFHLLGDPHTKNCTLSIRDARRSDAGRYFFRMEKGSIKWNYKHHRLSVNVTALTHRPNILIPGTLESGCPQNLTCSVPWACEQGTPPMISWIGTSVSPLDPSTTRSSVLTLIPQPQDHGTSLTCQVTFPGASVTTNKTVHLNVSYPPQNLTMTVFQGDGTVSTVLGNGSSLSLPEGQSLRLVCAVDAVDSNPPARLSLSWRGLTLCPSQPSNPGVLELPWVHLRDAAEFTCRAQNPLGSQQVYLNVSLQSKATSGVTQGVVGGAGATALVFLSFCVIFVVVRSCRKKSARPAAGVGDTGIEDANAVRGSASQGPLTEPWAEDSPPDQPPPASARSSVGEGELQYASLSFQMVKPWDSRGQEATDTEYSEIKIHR
Sequence of Chromo domain-containing protein 1 (Saccharomyces cerevisiae (strain ATCC 204508 / S288c) (Baker's yeast)) (P32657 whole entry, the tested form may be a part): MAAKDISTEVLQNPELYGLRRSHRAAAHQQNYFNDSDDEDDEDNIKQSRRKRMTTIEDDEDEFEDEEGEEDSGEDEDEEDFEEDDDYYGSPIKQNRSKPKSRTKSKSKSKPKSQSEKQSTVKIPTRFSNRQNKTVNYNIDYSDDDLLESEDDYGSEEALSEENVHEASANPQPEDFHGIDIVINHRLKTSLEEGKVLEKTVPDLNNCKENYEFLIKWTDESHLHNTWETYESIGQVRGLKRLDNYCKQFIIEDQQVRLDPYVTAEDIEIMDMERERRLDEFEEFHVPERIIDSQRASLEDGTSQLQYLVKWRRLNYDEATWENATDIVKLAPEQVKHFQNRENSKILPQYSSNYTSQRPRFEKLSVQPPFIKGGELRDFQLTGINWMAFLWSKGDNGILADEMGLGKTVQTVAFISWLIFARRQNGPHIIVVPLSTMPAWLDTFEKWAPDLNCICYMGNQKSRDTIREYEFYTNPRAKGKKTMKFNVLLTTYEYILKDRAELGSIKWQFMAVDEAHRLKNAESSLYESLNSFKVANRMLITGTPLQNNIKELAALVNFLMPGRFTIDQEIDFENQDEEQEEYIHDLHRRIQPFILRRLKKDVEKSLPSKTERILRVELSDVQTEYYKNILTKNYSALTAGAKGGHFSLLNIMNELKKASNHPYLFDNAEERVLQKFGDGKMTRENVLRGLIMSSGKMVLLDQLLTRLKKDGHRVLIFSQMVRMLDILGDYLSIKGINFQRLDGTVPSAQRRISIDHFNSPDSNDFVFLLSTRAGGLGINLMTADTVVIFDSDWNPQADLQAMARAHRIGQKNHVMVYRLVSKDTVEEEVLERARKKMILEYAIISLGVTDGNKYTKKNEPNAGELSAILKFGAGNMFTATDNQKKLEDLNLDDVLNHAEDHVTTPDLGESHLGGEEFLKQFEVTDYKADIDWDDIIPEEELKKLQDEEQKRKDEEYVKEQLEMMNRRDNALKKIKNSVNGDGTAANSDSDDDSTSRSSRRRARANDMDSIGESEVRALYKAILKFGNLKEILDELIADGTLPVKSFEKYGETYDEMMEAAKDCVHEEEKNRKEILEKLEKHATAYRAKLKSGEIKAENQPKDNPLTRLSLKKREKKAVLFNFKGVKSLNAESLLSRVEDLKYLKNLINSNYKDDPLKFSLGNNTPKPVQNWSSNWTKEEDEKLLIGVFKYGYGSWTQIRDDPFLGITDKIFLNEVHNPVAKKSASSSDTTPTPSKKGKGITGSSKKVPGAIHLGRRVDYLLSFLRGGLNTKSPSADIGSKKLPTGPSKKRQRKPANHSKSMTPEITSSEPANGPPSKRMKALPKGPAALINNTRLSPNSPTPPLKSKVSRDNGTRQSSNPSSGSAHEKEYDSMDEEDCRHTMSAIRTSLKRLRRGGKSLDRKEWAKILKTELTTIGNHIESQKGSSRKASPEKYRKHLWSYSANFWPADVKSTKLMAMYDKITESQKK

As for `CCCc1noc(CCC(=O)N2CCCC2c2ccsc2)n1` (stereo not given), the Percent Effect in assay [1] was -3.59%; in [2] it was -55.7%; in assay [3] it was 0.791%; in [4] it was 6.07%; with Trypanosoma cruzi, 1.6%; in assay [5], -2.28%. Also, the Percent Effect was -0.409% in assay [6]; -2.86% in the assay filed under Homo sapiens; -2.46% in assay [7]; -1.27% in assay [8]; -4.16% in assay [9].

`O=C(c1ccncc1F)N1CCN(CC2CC2)c2ncccc2C1`: the Percent Effect is -8.25% in [1]; -1.33% in assay [2]; 4.65% in assay [3]; -2.72% in assay [4]; -9.63% with Trypanosoma cruzi; -14.6% in assay [5]. In addition, the Percent Effect was 10.2% in assay [6]; -11% in the assay filed under Homo sapiens; -6.35% in [7]; -10.3% in [8]; -9.4% in assay [9].

Take `NS(=O)(=O)c1ccc(NC(=O)CSc2ccc3c(c2)CCC3)cc1`: the Percent Effect in [1] was -2.43%; in [2], -2.7%; in assay [3], 2.08%; in assay [4] it was -4.31%; in the assay on Trypanosoma cruzi it was -4.69%; in assay [5] it was -21.2%. The Percent Effect was 13.1% in assay [6]; 6.93% in the assay filed under Homo sapiens; 1.98% in assay [7]; -13.4% in [8]; 17.3% in [9].

`CN(Cc1nnc(C2CC2)n1C)C1CCN(CCc2cccs2)C1` (stereo not given): the Percent Effect in [1] was -0.668%; in assay [2], 5.48%; in assay [3] it was -3.64%; in [4], 3.02%; in the assay with Trypanosoma cruzi, 8.33%; in [5], 0%. The Percent Effect in assay [6] is 15.5%; in the assay listed under Homo sapiens it was -8.16%; in assay [7], 2.08%; in assay [8], 6.17%; in [9] it was -3.22%.

With `Cc1ccc2c(c1)C1(CC2)CCN(c2nncs2)CC1`, the Percent Effect in [1] was -0.497%; in assay [2], 0%; in assay [3], 5.45%; in assay [4], 1.98%; in the assay on Trypanosoma cruzi it was 1.59%; in [5], 3.59%. Moreover, the Percent Effect in assay [6] came to 7.28%; in the assay listed under Homo sapiens it was 20.4%; in [7], 6.25%; in assay [8] it was 11.1%; in [9], 5.12%.

On to `CS(=O)(=O)NC[C@@H]1OC[C@H]2CN(C(=O)c3ccc[nH]3)CC[C@H]21`, for which the Percent Effect in [1] was -1.96%; in assay [2] it was -187%; in [3] it was 4.44%; in assay [4], 3.67%; in the assay with Trypanosoma cruzi, -18.5%; in assay [5] it was -44.3%. Also, the Percent Effect was 10.6% in assay [6]; -0.978% in the assay listed under Homo sapiens; -265% in [7]; -628% in assay [8]; -2.84% in assay [9].

Turning to `CCc1n[nH]c(C2CN(Cc3nnc(C4CC4)n3C)CCO2)n1` (stereo not given), the Percent Effect was 0.518% in assay [1]; 20.8% in [2]; -9.24% in assay [3]; -6.88% in [4]; -1.08% in the assay on Trypanosoma cruzi; 3.16% in assay [5]. The Percent Effect in [6] was 12.7%; in the assay listed under Homo sapiens, 30.4%; in assay [7], 2.86%; in assay [8], 9.41%; in assay [9] it was -17.9%.

Turning to `CNS(=O)(=O)c1cccc(CNC(=O)c2c(C)oc(C)c2C)c1`, the Percent Effect in assay [1] was -3.91%; in assay [2], 19%; in assay [3], 6.49%; in assay [4], -6.49%; in the assay on Trypanosoma cruzi it was 3.79%; in assay [5], -1.07%. Further, the Percent Effect in assay [6] came out at 18.4%; in the assay filed under Homo sapiens, 7.61%; in assay [7], 2.08%; in assay [8], 15.2%; in assay [9] it was 53.2%.

Take `Cc1nc(C)n(CC2CCCN(Cc3nc(C)c(C)o3)C2)n1` (stereo not given): the Percent Effect in [1] was -2.17%; in assay [2], 21.6%; in assay [3] it was -13.9%; in [4], -7.46%; in the assay on Trypanosoma cruzi, 2.92%; in assay [5] it was -12.8%. In addition, the Percent Effect in [6] was 17.7%; in the assay filed under Homo sapiens, 7.96%; in [7], 1.48%; in [8] it was 23.5%; in assay [9], -11%.

For the compound `CCC(=O)Nc1ccc(C(C)NC(=O)COCCOC)cc1` (stereo not given), the Percent Effect in assay [1] is 0.243%; in assay [2], 15.8%; in assay [3] it was -1.87%; in [4], -5.07%; in the assay with Trypanosoma cruzi, 1.46%; in assay [5] it was -3.55%. Moreover, the Percent Effect in assay [6] was 15.1%; in the assay filed under Homo sapiens, 23.5%; in assay [7], 4.25%; in assay [8], 15.6%; in assay [9], -5.61%.
